# Screening data deposited in PubChem by National Center for Advancing Translational Sciences (NCATS).
# FLuc counter = firefly luciferase modulation, counter-screen for miR-21 project | 6.9% of 360,000 active | Potency, µM (top dose mostly 57.5 µM), without a hit: at the highest dose activity change, negative = inhibition, hits mostly inhibitors | purified FLuc, Km substrates, luminescence inhibition | P08659 | AID 588342;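 also: plate controls were vehicle for no effect and reference inhibitor for full effect; nearly all actives have a fitted effect of over 55% in size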
# Target sequence (P08659 whole entry, looked up): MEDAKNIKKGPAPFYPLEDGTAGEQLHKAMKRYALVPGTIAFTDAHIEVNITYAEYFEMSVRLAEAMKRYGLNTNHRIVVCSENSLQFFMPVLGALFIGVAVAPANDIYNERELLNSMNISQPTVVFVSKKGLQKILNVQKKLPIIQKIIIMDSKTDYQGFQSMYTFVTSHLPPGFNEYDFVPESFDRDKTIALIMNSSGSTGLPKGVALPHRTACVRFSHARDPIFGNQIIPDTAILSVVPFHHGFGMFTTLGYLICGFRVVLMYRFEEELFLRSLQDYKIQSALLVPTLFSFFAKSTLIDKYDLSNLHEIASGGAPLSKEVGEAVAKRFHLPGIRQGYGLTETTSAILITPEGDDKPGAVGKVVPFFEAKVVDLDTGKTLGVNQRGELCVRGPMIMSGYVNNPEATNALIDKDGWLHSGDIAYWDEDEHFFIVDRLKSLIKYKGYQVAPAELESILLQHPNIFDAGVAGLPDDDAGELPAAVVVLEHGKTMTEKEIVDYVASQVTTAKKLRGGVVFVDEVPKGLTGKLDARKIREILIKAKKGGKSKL
#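 Purified P. pyralis luciferase (10nM final) with 10uM D-luciferin and 10uM ATP (Km levels) in 50mM Tris acetate pH 7.5, 10mM Mg acetate, 0.01% Tween-20, 0.05% BSA; qHTS 6-point titration, ~60 µM downward; luminescence read.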
# p53 reactivator = restores transcriptional activity of mutant p53 | 0.063% of 320,000 active | Potency, µM (doses to about 92.2 µM), for inactives: at the highest dose activity change, positive = activation, hits mostly activators | AID 504706 | H1299 p53-A138V BP100-luciferase reporter, luminescence, 24 h; also: % of control where 0% means no effect; nearly all actives have a fitted effect of over 45% in size
#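 p53-null H1299 cells stably carrying temperature-sensitive p53-A138V and a BP100-luciferase reporter were pinned with compounds (4-point, 1:5 series) and held 24 hrs at 37 deg C. Luminescence was read 10 min after detection reagent.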
# NPC1 prom act = activates the NPC1 promoter; Huh7 NPC1 promoter luciferase reporter, 24 h; AID 485313; Potency, µM (titrated, usually from 9.22 µM), without a hit: top-dose activation, hits mostly activators; 2.4% of 320,000 active; also: % of control where 0% means no effect; nearly all actives have a fitted effect of over 60% in size
#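 Compounds in DMSO were transferred onto Huh7 NPC1-luciferase reporter cells pre-incubated 2 h; after 24 h at 37 °C, Amplite reagent was dispensed and luminescence recorded 10 min later.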
# ELG1 genotoxic = genotoxicity induction in ELG1-luciferase HEK293T cells. Potency, µM (titrated, usually from 46 µM), inactives show at the top dose activity change, positive = activation, most hits filed as activators. 1.3% of 330,000 active. AID 504466. HEK293T ELG1-luciferase reporter, luminescence, 16 h; also: % of control where 0% means no effect; nearly all actives have a fitted effect of over 60% in size
#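 Genotoxic stress is detected as increased luminescence from luciferase-tagged ELG1 in HEK293T cells, measured with ONE-Glo after a 16 hr treatment at 37 °C.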
# Rab9 promoter act = activators of Rab9 promoter; Huh7 Rab9 promoter-luciferase reporter, luminescence, 24 h; Potency, µM (highest dose often 9.22 µM), for the others: at the top dose activation, negative = inhibition, hits mostly activators; 2.8% of 320,000 active; also: % of control where 0% means no effect; nearly all actives have a fitted effect of over 60% in size
#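 Huh7 cells stably carrying a Rab9 promoter-luciferase reporter, 1500 cells per well in OP-MEM I with 10% FBS, treated with compound 24 hours at 37C. Luciferase activity read by luminescence after 10 minutes with Amplite reagent.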
# SMN2 splice enh = increases expression of the SMN2 splice variant. 2.8% of 210,000 active. HEK293 SMN2-luciferase splicing reporter, luminescence, 30-36 h. Potency, µM (titrated, usually from 46.1 µM), for the others: at the highest dose activity change, positive = activation, actives largely listed as activators; also: % of control where 0% means no effect; nearly all actives have a fitted effect of over 55% in size
#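 HEK293 cells carry an SMN2 minigene-luciferase reporter in which exon 7 inclusion puts luciferase in frame. Cells were seeded at 2000 cells/well, attached for 10-12 hours, then exposed to compounds for 30-36 hours at 37C before ONE-Glo luminescence.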
# * hit, by the source's call; ? = inconclusive; · = no result shown; [ ] = dose if it differs, or a comment. Shown are actives, neighbours in structure and some others; about 7.4% of the full set was active somewhere. Calls follow the shape of the dose curve; as a rule, active = well fitted curve in the direction sought with a large enough effect; inconclusive = small, poorly fitted or top-dose-only effect, or another doubt; inactive = no such curve, though single readings can be large; an effect the other way counts as inactive or inconclusive. Potency is read from the fitted curve at half-maximal effect.
SMILES,FLuc counter,p53 reactivator,NPC1 prom act,ELG1 genotoxic,Rab9 promoter act,SMN2 splice enh
CCc1ccc(CNC(=O)C2COc3ccccc3C2)cc1 (centres undefined),0%,·,·,·,·,·
O=C(CC(SCCO)c1ccc2c(c1)OCO2)c1cccs1 (centres undefined),13µM*,?,?,?,4µM*,24%
COc1ccc(C(=O)Nc2ccc3ncccc3c2)cc1,0.43µM*,-19%,0.28µM*,0.65µM*,0.28µM*,·
Cc1nc2sc(C(N)=O)c(N)c2c2c1CCCC2,12µM*,1%,?,-18%,10%,·
COc1cc(Cl)c(C)cc1NS(=O)(=O)c1c(C)nc2sccn2c1=O,-14%,·,·,·,·,·
Cc1cc(C(=O)NC2CCCCC2)c(C)n1-c1ccc(F)cc1,6µM*,?,2.8µM*,5.8µM*,2.5µM*,?
O=C(O)CCC(=O)Nc1ccc2c(c1)Cc1cc(NC(=O)CCC(=O)O)ccc1-2,-9%,-1%,-2%,8%,-1%,·
COc1ccc2cc(-c3ccsc3)ncc2c1,1.9µM*,?,?,?,-1%,·
Nc1nc2cc3ccccc3cc2[nH]c1=O,-10%,·,-4%,7%,10%,·
COc1ccc2nc(-c3ccccc3)[nH]c2c1,2.1µM*,·,2.8µM*,1.3µM*,1.6µM*,6.3µM*
COC(=O)c1nnc(C(=O)NCc2ccccc2)c2[nH]c3ccccc3c12,·,·,·,·,·,-6%
O=C(NNc1c2ccccc2nc2ccccc12)c1ccc(O)cc1,17µM*,-4%,1%,5%,8%,-45%
COC(=O)c1ccc(OCC(=O)c2ccccc2)cc1,7.6µM*,?,3.2µM*,?,3.2µM*,13µM*
COc1ccc(-c2cccc(NS(=O)(=O)c3cccc([N+](=O)[O-])c3)c2)nn1,-15%,14%,0%,-1%,-3%,·
COc1ccc(-c2noc(CSc3nnc(C)n3-c3ccc(OC)cc3)n2)cc1,0%,·,·,·,·,-6%
CCNC(=S)NNC(=O)c1cc(-c2cccc(C)c2)nc2ccccc12,0.34µM*,?,?,2%,?,?
S=C(NCCc1ccccc1)NC1CCCCCC1,11µM*,26%,2.5µM*,8.2µM*,3.2µM*,13µM*
CS(=O)(=O)C1=NSC2=NC(=O)/C(=C\c3cccn3-c3ccccc3Cl)C(=N)N21,27µM*,1%,0%,2%,16%,-2%
O=C(Nc1ccc2c(c1)OCCO2)NC1CCCCC1,3.8µM*,·,0.63µM*,1.6µM*,0.56µM*,10µM*
CC1=C(C(N)=O)C(c2ccccc2F)n2nc(-c3ccc(Cl)cc3)nc2N1 (centres undefined),?,·,·,·,·,10%
CC1Cc2ccccc2N1c1ncnc2nc[nH]c12 (centres undefined),21µM*,?,22%,2%,13%,29%
Fc1cccc(/C=N/Nc2nc3ccccc3[nH]2)c1,8.5µM*,-4%,?,?,3.2µM*,?
COc1ccc(CN2COc3ccc4c(-c5ccccc5)cc(=O)oc4c3C2)cc1OC,-4%,·,·,·,·,33%
CC(=O)c1sc(NC(=O)Cc2c(F)cccc2Cl)nc1C,-1%,9%,0%,-6%,0%,·
O=C(Nc1nc2ccccc2[nH]1)c1ccc(F)c(S(=O)(=O)N2CCOCC2)c1,17µM*,?,?,14%,?,?
SMILES,FLuc counter,p53 reactivator,NPC1 prom act,ELG1 genotoxic,Rab9 promoter act,SMN2 splice enh
NC(N)=Nc1nc(C2COc3ccccc3O2)cs1 (centres undefined),3.4µM*,?,1.6µM*,?,1.3µM*,4.5µM*
COc1ccc(-c2ccc(-c3nnc(-c4ccncc4)o3)cc2)cc1,?,-1%,20%,4%,20%,-23%
COc1cc(C(=O)N(CCCN(C)C)c2nc3c(OC)cccc3s2)cc(OC)c1OC,-3%,·,·,·,·,·
Cc1ccc(Cn2c(SCC(=O)N(C)C3CCS(=O)(=O)C3)nc3ccccc3c2=O)cc1 (centres undefined),0%,-7%,-4%,-1%,2%,·
O=C(CNS(=O)(=O)c1cccc(Cl)c1)Nc1ccc(-c2nc3ccccc3s2)cc1,15µM*,?,?,8.2µM*,1.6µM*,4.5µM*
COc1ccc(-c2cnn3c(N)c(S(=O)(=O)C(C)(C)C)cnc23)cc1,?,2%,9%,-4%,9%,-11%
Cc1cc(C)cc(NC(=S)N2CCN(Cc3ccccc3)CC2)c1,-4%,-1%,1%,-2%,8%,2%
Cc1cccc(C(=O)O/N=C2\CCS(=O)(=O)c3sccc32)c1,3.4µM*,2%,4%,0%,3%,-8%
COc1ccc2c(c1)C(=O)/C(=C/C=C/c1ccccc1)CC2,9.5µM*,14%,?,5%,?,11µM*
Cc1ccc(S(=O)(=O)N(C)c2ccc(C(=O)NCCc3ccccc3)cc2)cc1,?,·,29%,15%,?,·
O=C(CCl)Nc1cccc(-c2cnc3ccccc3n2)c1,12µM*,-4%,-5%,-38%,-34%,-2%
O=C(OCC(=O)c1ccc(Cl)s1)c1ccccn1,7.6µM*,-2%,0%,-1%,0%,5%
CC(=O)Nc1cccc(Oc2ccc([N+](=O)[O-])cc2Cl)c1,24µM*,-3%,0%,14%,17%,9%
COc1ccc(CNC(=O)Cc2csc3nc(-c4ccc(F)cc4)cn23)cc1,-3%,·,·,·,·,·
COCC(C)N1CCC(Oc2ccc(C(=O)N3CCCC3)cc2)CC1 (centres undefined),4%,4%,-4%,-2%,2%,·
O=c1oc(-c2ccc([N+](=O)[O-])cc2)nc2ccccc12,-10%,-2%,11%,11%,13%,1%
O=C(Nc1nnc(-c2cccnc2)s1)c1cccs1,12µM*,11%,?,?,29%,·
Cn1nc(C(=O)Nc2cccc(C(F)(F)F)c2)c2c1-c1ccccc1S(=O)(=O)C2,-3%,·,·,·,·,·
CCOC(=O)c1sc(N2C(=O)c3oc4ccc(F)cc4c(=O)c3C2c2ccc(O)cc2)nc1C (centres undefined),0%,·,·,·,·,3%
